Compound activity as filed in PubChem.
Compounds with a hit are over-represented: about 5.5% of the library has one in this group of screens.
Six1-Eya2 inh = inhibitors of human Six1/Eya2 interaction; Q15475+O00167; AlphaScreen GST-Six1/His-Eya2 binding, biochemical; active compounds read low; activity change, % (no concentration beside the values); hit rate 0.56% among 360,000; in the data active = activity change below about -65%; inconclusive = mostly about -30% to -63%; also: % is scaled to controls: 0 for no effect and ±100 for the full control effect
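Compounds are tested against tagged Six1 and Eya2 proteins bridged by glutathione donor and nickel acceptor beads; after a one-hour incubation at 37 °C without light, AlphaScreen emission is recorded.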
CtBP-E1A blk = CtBP/E1A binding inhibition; hit rate 0.49% among 340,000; AID 651724; activity change, % (test concentration not listed); AlphaScreen GST-E1A/His-CtBP binding, 1536-well; active compounds read low; in the data active = activity change below about -65%; inconclusive = mostly about -30% to -63%; also: % is scaled to controls: 0 for no effect and ±100 for the full control effect
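AlphaScreen with 125 nM GST-E1A and 125 nM His-CtBP (5X stocks) in Tris pH 8.0, 300 mM NaCl, BSA, Tween 20, TCEP. Compounds preincubated 2 h at 37 deg C, then glutathione donor/nickel acceptor beads added for 1 h at 37 deg C in dark.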
CBFb RUNX1 block = CBF-beta/RUNX1 interaction disruption | AlphaScreen CBFb-His/RUNX1-biotin binding, biochemical | Potency, µM (titrated, usually from 59.8 µM), without a hit: at the highest dose activity, negative = inhibition, usual class: inhibitors | Q01196+Q13951 | 230,000 tested, under 10 active; also: % of control where 0% means no effect
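Proteins preincubated together for 20 min at RT before compound addition; 15 min later, nickel and streptavidin beads were added and left 90 min prior to AlphaScreen measurement.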
MBNL1-CUG inh = inhibitors of human MBNL1 binding to CUG repeat RNA | Potency, µM (highest dose often 57.5 µM), for the others: at the top dose activity change, negative = inhibition, usual class: inhibitors | Q9NR56 | hit rate 0.036% among 280,000 | TR-FRET MBNL1-His/biotin-(CUG)12 binding, 665/545 ratio; active = well fitted inhibition curve with a large enough effect in the signal ratio, with a control signal flat, not every such curve was filed as active; inconclusive = small, poorly fitted or top-dose-only effect, or effect the other way, or a change in a side signal; inactive = no such curve, though single readings can be large or run the other way; the % refers to the signal ratio; also: potency is read from the fitted curve at half-maximal effect; % is scaled to controls: 0 for no effect and ±100 for the full control effect
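Compound titration spanned 92 nM–58 uM against the MBNL1-His/biotin-(CUG)12 complex. After 60 min at room temperature with 5 nM streptavidin-XL665 and 0.055 ng/ul terbium anti-His, ratiometric 665/545 nm emission (Ex 340 nm) normalized to controls.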
VP16 counter = counter-screen for ROR gamma inhibitors: Gal4-VP16 reporter; Drosophila S2 Gal4-VP16 UAS-luciferase, luminescence, 20 h; Potency, µM (doses to about 53.6 µM), inactives show at the highest dose activity, negative = inhibition, most hits filed as inhibitors; hit rate 3.5% among 310,000;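 also: Gal4-VP16 expression switched on by copper sulfate through the metallothionein promoter; potency is read from the fitted curve at half-maximal effect; % is scaled to controls: 0 for no effect and ±100 for the full control effect; nearly all actives have a fitted effect of over 50% in size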
RORg inh = ROR gamma (mouse) transcription inhibition; Potency, µM (titrated, usually from 53.6 µM), for the others: at the highest dose activity change, negative = inhibition, most hits filed as inhibitors; AID 2551; Drosophila S2 Gal4-RORgamma UAS-luciferase reporter, 20 h; hit rate 5.4% among 310,000; P51450; also: potency is read from the fitted curve at half-maximal effect; % is scaled to controls: 0 for no effect and ±100 for the full control effect; nearly all actives have a fitted effect of over 60% in size
Target sequence (P51450 whole entry, looked up, the tested form may be a part): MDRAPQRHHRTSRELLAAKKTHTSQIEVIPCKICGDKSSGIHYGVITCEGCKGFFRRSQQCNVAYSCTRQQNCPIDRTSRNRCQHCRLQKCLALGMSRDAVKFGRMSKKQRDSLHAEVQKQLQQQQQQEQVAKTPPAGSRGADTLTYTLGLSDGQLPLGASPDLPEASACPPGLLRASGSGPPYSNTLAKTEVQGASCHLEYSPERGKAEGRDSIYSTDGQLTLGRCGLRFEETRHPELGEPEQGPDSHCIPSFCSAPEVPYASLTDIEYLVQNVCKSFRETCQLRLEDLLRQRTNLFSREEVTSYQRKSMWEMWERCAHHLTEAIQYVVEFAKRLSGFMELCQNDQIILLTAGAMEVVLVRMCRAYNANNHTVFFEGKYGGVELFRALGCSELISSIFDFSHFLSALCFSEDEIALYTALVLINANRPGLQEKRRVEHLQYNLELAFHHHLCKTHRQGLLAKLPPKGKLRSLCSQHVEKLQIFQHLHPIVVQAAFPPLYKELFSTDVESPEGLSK
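Read-out: Photinus luciferase luminescence; inhibitors lower reporter signal. Insect Schneider cells with Gal4-ROR gamma fusion under metallothionein promoter, UAS reporter; 700 uM final copper sulfate induction, 20 hr, ambient temperature.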
An asterisk follows results filed as active. Unless noted, calls follow the shape of the dose curve; as a rule, active = well fitted curve in the direction sought with a large enough effect; inconclusive = small, poorly fitted or top-dose-only effect, or another doubt; inactive = no such curve, though single readings can be large; an effect the other way counts as inactive or inconclusive.

For COc1ccc(COC(=O)C2=C(C)NC(=O)NC2c2ccc(F)cc2)cc1 (centres undefined) the results were Six1-Eya2 inh -13, CtBP-E1A blk -2, MBNL1-CUG inh 7%, VP16 counter -8% and RORg inh 49%.
For CCCC(=O)O[C@]1(C(=O)CCl)[C@@H](C)C[C@H]2[C@@H]3CCC4=CC(=O)C=C[C@]4(C)[C@@]3(F)C(=O)C[C@@]21C the results were Six1-Eya2 inh 1, CtBP-E1A blk -5, CBFb RUNX1 block 6%, MBNL1-CUG inh 6%, VP16 counter -3% and RORg inh 10µM*.
`CCCN(CC(=O)Nc1cc(Cl)cc(Cl)c1)CC(=O)Nc1ccc(F)c(F)c1F` gave Six1-Eya2 inh -2, CtBP-E1A blk 6, CBFb RUNX1 block 1%, VP16 counter 22µM* and RORg inh inconclusive.
`Cc1c(Cl)cccc1NC(=S)NCCc1ccc(Cl)cc1` gave Six1-Eya2 inh -10, CtBP-E1A blk -14, MBNL1-CUG inh -4%, VP16 counter 3.2µM* and RORg inh 5.6µM*.
For CCCCCCC(=O)N(O)C1CC(=O)N(Cc2ccccc2)C1=O (centres undefined) the results were Six1-Eya2 inh -2, CtBP-E1A blk -3, CBFb RUNX1 block -1%, MBNL1-CUG inh -4%, VP16 counter -78% and RORg inh 10µM*.
O=C(Cc1cccs1)N1CCN(S(=O)(=O)c2ccc(Cl)c(C(F)(F)F)c2)CC1 was read as Six1-Eya2 inh 13.
Cn1c(-c2ccccc2)n[nH]c1=S was read as Six1-Eya2 inh 8, CtBP-E1A blk 8, CBFb RUNX1 block 7%, VP16 counter -9% and RORg inh inconclusive.
For CCCCCCCn1c2c(c(=N)c3c1CCC3)CCCC2 the results were Six1-Eya2 inh -6, CtBP-E1A blk -15, CBFb RUNX1 block -4%, MBNL1-CUG inh -7%, VP16 counter 5.6µM* and RORg inh 6.3µM*.
For CNc1[nH]c(=O)[nH]c(=O)c1N=Nc1cc(Cl)ccc1Cl the results were Six1-Eya2 inh -17.
`CC(C)(C)c1ccc(/C=N/Nc2ccc(C(=O)O)cc2)cc1` gave Six1-Eya2 inh -15, CtBP-E1A blk -3, CBFb RUNX1 block 4%, VP16 counter 18µM* and RORg inh 0.02µM*.
Screening COCCn1c(=S)[nH]c2ccc(N(C)C)cc2c1=O returned Six1-Eya2 inh -9, CtBP-E1A blk -5, CBFb RUNX1 block 3%, MBNL1-CUG inh inconclusive, VP16 counter inconclusive and RORg inh 16µM*.
Cc1ccc(NS(=O)(=O)c2ccc(NC(=O)C3CC3)cc2)c(C)c1 was read as Six1-Eya2 inh 10, CtBP-E1A blk 1, MBNL1-CUG inh -7%, VP16 counter 25µM* and RORg inh 82%.
`CCC1=NN2C(=N)/C(=C\c3cccn3-c3ccc(Cl)cc3)C(=O)N=C2S1` gave Six1-Eya2 inh -28, CtBP-E1A blk -19, CBFb RUNX1 block -6%, MBNL1-CUG inh 4%, VP16 counter -7% and RORg inh inconclusive.
Screening Cc1ccc(C(=O)Nc2ncccc2S(=O)(=O)c2ccccc2)cc1 returned Six1-Eya2 inh 9, CtBP-E1A blk 6, MBNL1-CUG inh 5%, VP16 counter 23% and RORg inh 22%.
CCNC(=O)C1(C)CCCN(Cc2ccc(-c3ccccc3)o2)C1 (centres undefined) was read as Six1-Eya2 inh -7 and CtBP-E1A blk -5.
Cc1ccsc1/C=N/NC(=O)c1ccc([N+](=O)[O-])cc1 was read as Six1-Eya2 inh 8, CtBP-E1A blk -6, CBFb RUNX1 block -9%, MBNL1-CUG inh inconclusive, VP16 counter 4.5µM* and RORg inh 1µM*.
`Cc1ccc(S(=O)(=O)Nc2cc(-c3nn(C)c(=O)c4ccccc34)ccc2N2CCOCC2)cc1` gave Six1-Eya2 inh -1, CtBP-E1A blk -9, CBFb RUNX1 block -4%, MBNL1-CUG inh -1%, VP16 counter -1% and RORg inh -28%.
